# Data as given in PubChem BioAssay (NCI).
# The panel holds about 79,000 compounds, 15% with a hit somewhere; the sample as a whole holds those more often. A number with no mark means an inactive call. Active and inactive are the calls of the source. Rule as the data show it: active = growth inhibition above about 70%; inactive = the rest.
# Tests used:
# [1] = NCI Yeast Anticancer Drug Screen. Data for the rad52 strain (AID 147);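 also: 0% = growth of vehicle-treated control cultures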; settings: S. cerevisiae rad52 mutant growth inhibition, stronger effect = higher value
# Method in brief: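 DNA repair-defective yeast; compound exposure; growth scored against vehicle controls.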
# [2] = NCI Yeast Anticancer Drug Screen. Data for the wt1 strain (AID 149);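 also: 0% = growth of vehicle-treated wt1 cultures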; settings: S. cerevisiae wt1 strain (SPY 50644) growth inhibition, stronger effect = higher value
# Method in brief: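 Measured: growth of wt1 yeast under compound versus vehicle treatment, reported as inhibition.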
# [3] = NCI Yeast Anticancer Drug Screen. Data for the rad50EPP+ strain (AID 151);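 also: 0% = growth of vehicle-treated control cultures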; settings: S. cerevisiae rad50 mutant strain, stronger effect = higher value
# Method in brief: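 rad50EPP+ yeast treated with test compounds. Readout: growth vs vehicle control.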
# [4] = NCI Yeast Anticancer Drug Screen. Data for the mgt1 strain (AID 153); settings: S. cerevisiae mgt1 mutant growth inhibition, stronger effect = higher value
# Method in brief: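 Growth inhibition relative to vehicle controls was scored for the mgt1 yeast strain after compound exposure.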
# [5] = NCI Yeast Anticancer Drug Screen. Data for the rad50 strain (AID 155);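 also: 0% = growth of vehicle-only cultures of the same strain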; settings: S. cerevisiae rad50 strain growth inhibition, stronger effect = higher value
# Method in brief: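 Growth of the mutant yeast was measured after compound exposure and referenced to vehicle-treated cultures.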
# [6] = NCI Yeast Anticancer Drug Screen. Data for the mec2-1 strain (AID 157); settings: S. cerevisiae mec2-1 strain, stronger effect = higher value
# Method in brief: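 Growth inhibition is read against vehicle-treated controls after compound exposure of the mec2-1 yeast strain, which is defective in DNA damage repair or cell cycle control.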
# [7] = NCI Yeast Anticancer Drug Screen. Data for the rad14 strain (AID 159);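 also: 0% = growth of vehicle-treated control cultures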; settings: S. cerevisiae rad14 strain growth inhibition, stronger effect = higher value
# Method in brief: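 Here, inhibition of yeast growth was measured after compound exposure, using a strain with a genetic defect in DNA damage repair and vehicle-treated cultures as the reference.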
# [8] = NCI Yeast Anticancer Drug Screen. Data for the sgs1 mgt1 strain (AID 161);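 also: 0% = growth of cultures given vehicle only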; settings: S. cerevisiae sgs1 mgt1 strain, stronger effect = higher value
# Method in brief: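 Growth of a repair-deficient yeast mutant was monitored after compound treatment and expressed as inhibition relative to vehicle-treated cultures.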
# [9] = NCI Yeast Anticancer Drug Screen. Data for the CLN2oe strain (AID 163);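 also: 0% = growth of vehicle-only control cultures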; settings: S. cerevisiae CLN2oe strain, stronger effect = higher value
# Method in brief: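 Compound-treated yeast; growth vs vehicle ctrl = % inhibition. Genetically altered strain (cell-cycle control).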
# [10] = NCI Yeast Anticancer Drug Screen. Data for the cln2 rad14 strain (AID 165);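 also: 0% = growth equal to vehicle treated cultures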; settings: S. cerevisiae cln2 rad14 strain, stronger effect = higher value
# Method in brief: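 Growth inhibition, relative to vehicle-treated controls, is the read-out. The test organism is a yeast strain with defined genetic alterations, cln2 rad14.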
# [11] = NCI Yeast Anticancer Drug Screen. Data for the bub3 strain (AID 167); settings: S. cerevisiae bub3 mutant strain, stronger effect = higher value
# Method in brief: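 Whole-cell yeast assay. The mutant strain was incubated with compounds, and growth inhibition was determined by comparison with vehicle-treated cells.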
# [12] = at 5.0 µM (retest, dose inferred, filed as 0.5)
# [13] = at 50.0 µM (retest, dose inferred, filed as 5.0)
smiles,measurement,setting,value
CN(C)c1ccc2c(SCC(=O)OCC(=O)[C@@]3(O)CC[C@H]4[C@@H]5CCC6=CC(=O)C=C[C@]6(C)[C@H]5C(=O)C[C@@]43C)c3ccc(N(C)C)cc3nc2c1,growth inhibition,[1]; at 1.2 µM,-7%
same,growth inhibition,[1]; at 3.7 µM,-8%
same,growth inhibition,[1]; at 11.0 µM,46%
same,growth inhibition,[1]; at 33.0 µM,90% (active)
same,growth inhibition,[1]; at 100.0 µM,92% (active)
same,growth inhibition,[2]; at 1.2 µM,16%
same,growth inhibition,[2]; at 3.7 µM,-16%
same,growth inhibition,[2]; at 11.0 µM,64%
same,growth inhibition,[2]; at 33.0 µM,91% (active)
same,growth inhibition,[2]; at 100.0 µM,91% (active)
same,growth inhibition,[3]; at 1.2 µM,1%
same,growth inhibition,[3]; at 3.7 µM,6%
same,growth inhibition,[3]; at 11.0 µM,6%
same,growth inhibition,[3]; at 33.0 µM,63%
same,growth inhibition,[3]; at 100.0 µM,83% (active)
same,growth inhibition,[4]; at 1.2 µM,-27%
same,growth inhibition,[4]; at 3.7 µM,-37%
same,growth inhibition,[4]; at 11.0 µM,69%
same,growth inhibition,[4]; at 33.0 µM,89% (active)
same,growth inhibition,[4]; at 100.0 µM,88% (active)
same,growth inhibition,[5]; at 1.2 µM,-31%
same,growth inhibition,[5]; at 3.7 µM,-13%
same,growth inhibition,[5]; [12],7%
same,growth inhibition,[5]; at 11.0 µM,71% (active)
same,growth inhibition,[5]; at 33.0 µM,90% (active)
same,growth inhibition,[5]; [13],89% (active)
same,growth inhibition,[5]; at 50.0 µM,60.2%
same,growth inhibition,[5]; at 100.0 µM,89% (active)
same,growth inhibition,[6]; at 1.2 µM,-10%
same,growth inhibition,[6]; at 3.7 µM,-5%
same,growth inhibition,[6]; [12],13%
same,growth inhibition,[6]; at 11.0 µM,55%
same,growth inhibition,[6]; at 33.0 µM,90% (active)
same,growth inhibition,[6]; [13],86% (active)
same,growth inhibition,[6]; at 50.0 µM,72.9% (active)
same,growth inhibition,[6]; at 100.0 µM,90% (active)
same,growth inhibition,[7]; at 1.2 µM,-12%
same,growth inhibition,[7]; at 3.7 µM,-22%
same,growth inhibition,[7]; at 11.0 µM,66%
same,growth inhibition,[7]; at 33.0 µM,90% (active)
same,growth inhibition,[7]; at 100.0 µM,88% (active)
same,growth inhibition,[8]; [12],12%
same,growth inhibition,[8]; [13],92% (active)
same,growth inhibition,[8]; at 50.0 µM,78.7% (active)
same,growth inhibition,[9]; at 1.2 µM,9%
same,growth inhibition,[9]; at 3.7 µM,16%
same,growth inhibition,[9]; at 11.0 µM,53%
same,growth inhibition,[9]; at 33.0 µM,89% (active)
same,growth inhibition,[9]; at 100.0 µM,89% (active)
same,growth inhibition,[10]; [12],0%
same,growth inhibition,[10]; [13],78% (active)
same,growth inhibition,[10]; at 50.0 µM,80.7% (active)
same,growth inhibition,[11]; at 1.2 µM,-13%
same,growth inhibition,[11]; at 3.7 µM,-4%
same,growth inhibition,[11]; [12],22%
same,growth inhibition,[11]; at 11.0 µM,55%
same,growth inhibition,[11]; at 33.0 µM,87% (active)
same,growth inhibition,[11]; [13],95% (active)
same,growth inhibition,[11]; at 50.0 µM,72.3% (active)
same,growth inhibition,[11]; at 100.0 µM,89% (active)
